Measured values reported in the supplement of paper PMC6555819.

Assays:
Assay in all cases: PBM binding z-score (relative to random genomic background probes); higher = stronger binding; sequences stand for … in GC…GCGATTGACAGCGTAGAATGAAGG
[1] = test system: FXR:RXRa (NR concentration 270 nM, RXRa partner concentration 90 nM)
Method in brief: (§1)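 Scanned fluorescence from custom Agilent 4×180K protein-binding microarrays was regression-normalized. Binding z-scores use random background probes as reference. Ligand-free nuclear receptor dimers were incubated on the arrays for 1 h and detected with antibodies against each partner (one per run).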

[2] = test system: LXRa:RXRa (NR concentration 270 nM, RXRa partner concentration 90 nM)
Method in brief: as §1

[3] = test system: LXRa homodimer (NR concentration 270 nM)
Method in brief: as §1

[4] = test system: LXRb:RXRa (NR concentration 270 nM, RXRa partner concentration 90 nM)
Method in brief: as §1

[5] = test system: LXRb homodimer (NR concentration 270 nM)
Method in brief: as §1

[6] = test system: PPARa:RXRa (NR concentration 270 nM, RXRa partner concentration 90 nM)
Method in brief: as §1

[7] = test system: PPARg:RXRa (NR concentration 180 nM, RXRa partner concentration 90 nM)
Method in brief: as §1

[8] = test system: PPARg:RXRa 270nM:90nM, anti-RXR (NR concentration 270 nM, RXRa partner concentration 90 nM)
Method in brief: as §1

[9] = test system: PPARg:RXRa 30nM:10nM, anti-RXR (NR concentration 30 nM, RXRa partner concentration 10 nM)
Method in brief: as §1

[10] = test system: PPARg:RXRa 90nM:30nM, anti-RXR (NR concentration 90 nM, RXRa partner concentration 30 nM)
Method in brief: as §1

Sequence	PBM binding z-score [1]	PBM binding z-score [2]	PBM binding z-score [3]	PBM binding z-score [4]	PBM binding z-score [5]	PBM binding z-score [6]	PBM binding z-score [7]	PBM binding z-score [8]	PBM binding z-score [9]	PBM binding z-score [10]
TCTTGTTGGTCACGGAGGTCACACACGACGGGTA	3.76	3.86	3.29	3.62	2.2	4.14	3.58	4.44	3.5	4.07
CCTCGGAGGCCAACAGGAGGTCAGAGCTGCCAGA	1.54	2.49	1.48	1.58	-0.663	2.29	0.0544	0.339	-0.921	-0.26
TATACAGGGTCAAAGGCCAGAGTTCGAATGTCGA	7.08	6.38	3.94	4.81	2.5	6.15	8.48	7.27	5.54	7.17
GGAAGGAGGGCAAGTTGATAGCAGAGTTTGATGG	1.04	0.798	0.562	1.5	1.47	1.92	1.2	1.53	0.406	0.957
TCTGCTAGGTCAACGACGGTCAGCTAATCTGCTA	3.49	4.34	0.203	1.97	0.156	3.28	2.09	2.97	1.76	2.26
CGAACGAGGGCATGAGTAGATAGCAAATGCCGAT	0.0959	0.081	-0.748	-0.189	-1.08	0.99	1.4	0.988	0.168	0.198
TCTAGCAGGCCAGAGGGTCACACAAGAGGTACGG	1.67	1.66	-0.408	1.83	-1.34	3.11	2.49	3.28	2.36	3.09
CCTCGGAGGACAGAAGGCCAGAGCTGTCCGCTTT	-0.543	-0.556	-1.17	-1.28	-1.6	-1.15	-0.739	-1.08	-1.21	-1.06
TAACCTAGGTCATTGGGCCAGTATAGTACGCATC	5.13	4.92	2.81	3.43	0.934	4.54	4.87	4.88	1.89	3.88
CCTACTCGGCCATTCAGAGGTCATTGATCATATG	3.34	4.79	7.45	4.25	1.6	3.7	1.05	1.96	0.587	1.31
CGTCCAAGGTCATCAGGTCAGTGAAAGCGACGTG	7.31	5.49	1.85	4.14	0.684	5.83	6.35	6.07	2.32	4.84
CCTACTGGGCCAAAATGGTCATTGATGCCGATAA	-0.236	-0.291	-0.317	-0.55	-0.875	0.318	0.666	0.897	-0.124	0.804
ACTCAAAGTTCACTAGGTAACGTAAGATTCAGCT	5.32	5.16	3.54	3.55	1.83	4.73	5.15	5.21	2.16	4.22
CCTTACGGGTCACTGACAGGTTATCGCATTTGGA	5.35	4.35	0.422	3.38	0.0444	5.12	4.53	4.36	1.04	2.96
GCGACTGGGGCATCAGCGGGTTACCATAACTTAA	-0.361	-0.573	-0.505	0.433	-0.992	1.11	0.815	0.669	-0.383	0.237
CGAACTAGGTCATTGATAGGACAGTGAATAGTAA	3.4	2.63	0.471	1.82	-0.194	4.38	7.14	5.99	3.25	5.56
CCTTACGGGTCACGAGGCTATAGCACGACGAGCG	6.52	3.97	0.0117	3.26	-0.222	5.83	6.52	5.91	2.64	4.4
TCGAGTAGGTTACAAATGGGGCATTCAGCTTTCT	0.181	1.08	-0.216	1.01	-0.699	1.25	0.565	1.21	1.43	1.04
AGTATGAGGTTAAGATCAGGGAAACAGAATACAT	1.71	2.36	0.00803	1.84	0.314	3.08	1.76	1.45	0.773	1.12
AGAATGTGGTTATTAAGATCAGGGAATTGCGGTC	0.0647	-0.0146	0.00993	-0.0352	0.111	-0.0476	0.144	0.078	-0.037	0.417
ATATGTAGGTTACATCAGGGTCATTCAGGCTATG	3.26	4.84	2.29	3.97	0.66	5.17	6.84	5.54	3.17	4.87
AGAACGAGGGCACGCTGAGTTGATATCAGAGTAG	0.635	0.337	-0.489	-0.0642	-0.77	2.02	2.14	1.79	0.489	1.22
TTACCAAGGTGAGCTAAGGTCGTTGATCCAACTC	3.04	1.56	-0.466	0.977	-1.12	1.66	0.5	1.42	0.431	0.771
ACTTACGGGTCAACGAGGTTAGAGCACGCGTATA	6.72	4.76	0.422	3.9	0.261	5.57	5.52	5.72	2.15	4.13
TTACCAAGGTGAGCTGAGGCCGTTGATCCAACTC	0.053	-0.536	-0.916	-0.569	-1.39	0.236	-0.296	-0.253	-0.438	-0.329
